Laboratory results as given in paper PMC12529666, “Dysregulation of AGO2-miRNA dynamics underlies the AGO2-associated Lessel–Kreienkamp syndrome”.

B1: ACGCCCCA (ssRNA)
RNA 1: GAGUUCUACAGUCCGACGAUCCCAACACGCCCCACACCUGGAAUUCUCGGGUGCCAA
RNA 2: UGGAGUGUGACAAUGGUGUUUG
DNA 1: GATCGTCGGACTGTAGAACTC
DNA 2: TTGGCACCCGAGAATTCCA
modifications: constant regions annealed to DNA blockers; guide miR-122 5' phosphate
B2: GTGTCCCA (ssRNA)
RNA 1: GAGUUCUACAGUCCGACGAUCCCAACGUGUCCCACACCUGGAAUUCUCGGGUGCCAA
RNA 2: UGGAGUGUGACAAUGGUGUUUG
DNA 1: GATCGTCGGACTGTAGAACTC
DNA 2: TTGGCACCCGAGAATTCCA
modifications: constant regions annealed to DNA blockers; guide miR-122 5' phosphate
B3: ACGTCCCA (ssRNA)
RNA 1: GAGUUCUACAGUCCGACGAUCCCAACACGUCCCACACCUGGAAUUCUCGGGUGCCAA
RNA 2: UGGAGUGUGACAAUGGUGUUUG
DNA 1: GATCGTCGGACTGTAGAACTC
DNA 2: TTGGCACCCGAGAATTCCA
modifications: constant regions annealed to DNA blockers; guide miR-122 5' phosphate
B4: ATGTCTTA (ssRNA)
RNA 1: GAGUUCUACAGUCCGACGAUCCCAACAUGUCUUACACCUGGAAUUCUCGGGUGCCAA
RNA 2: UGGAGUGUGACAAUGGUGUUUG
DNA 1: GATCGTCGGACTGTAGAACTC
DNA 2: TTGGCACCCGAGAATTCCA
modifications: constant regions annealed to DNA blockers; guide miR-122 5' phosphate
B5: GTGCTTCG (ssRNA)
RNA 1: GAGUUCUACAGUCCGACGAUCCCAACGUGCUUCGCACCUGGAAUUCUCGGGUGCCAA
RNA 2: UGGAGUGUGACAAUGGUGUUUG
DNA 1: GATCGTCGGACTGTAGAACTC
DNA 2: TTGGCACCCGAGAATTCCA
modifications: constant regions annealed to DNA blockers; guide miR-122 5' phosphate
B6: GTACCTCA (ssRNA)
RNA 1: GAGUUCUACAGUCCGACGAUCCCAACGUACCUCACACCUGGAAUUCUCGGGUGCCAA
RNA 2: UGGAGUGUGACAAUGGUGUUUG
DNA 1: GATCGTCGGACTGTAGAACTC
DNA 2: TTGGCACCCGAGAATTCCA
modifications: constant regions annealed to DNA blockers; guide miR-122 5' phosphate
B7: GCGCCTCA (ssRNA)
RNA 1: GAGUUCUACAGUCCGACGAUCCCAACGCGCCUCACACCUGGAAUUCUCGGGUGCCAA
RNA 2: UGGAGUGUGACAAUGGUGUUUG
DNA 1: GATCGTCGGACTGTAGAACTC
DNA 2: TTGGCACCCGAGAATTCCA
modifications: constant regions annealed to DNA blockers; guide miR-122 5' phosphate
B8: GCACCCCG (ssRNA)
RNA 1: GAGUUCUACAGUCCGACGAUCCCAACGCACCCCGCACCUGGAAUUCUCGGGUGCCAA
RNA 2: UGGAGUGUGACAAUGGUGUUUG
DNA 1: GATCGTCGGACTGTAGAACTC
DNA 2: TTGGCACCCGAGAATTCCA
modifications: constant regions annealed to DNA blockers; guide miR-122 5' phosphate
B9: GCGCTCCA (ssRNA)
RNA 1: GAGUUCUACAGUCCGACGAUCCCAACGCGCUCCACACCUGGAAUUCUCGGGUGCCAA
RNA 2: UGGAGUGUGACAAUGGUGUUUG
DNA 1: GATCGTCGGACTGTAGAACTC
DNA 2: TTGGCACCCGAGAATTCCA
modifications: constant regions annealed to DNA blockers; guide miR-122 5' phosphate
B10: GCGCCTTA (ssRNA)
RNA 1: GAGUUCUACAGUCCGACGAUCCCAACGCGCCUUACACCUGGAAUUCUCGGGUGCCAA
RNA 2: UGGAGUGUGACAAUGGUGUUUG
DNA 1: GATCGTCGGACTGTAGAACTC
DNA 2: TTGGCACCCGAGAATTCCA
modifications: constant regions annealed to DNA blockers; guide miR-122 5' phosphate
B11: GCGCTCCG (ssRNA)
RNA 1: GAGUUCUACAGUCCGACGAUCCCAACGCGCUCCGCACCUGGAAUUCUCGGGUGCCAA
RNA 2: UGGAGUGUGACAAUGGUGUUUG
DNA 1: GATCGTCGGACTGTAGAACTC
DNA 2: TTGGCACCCGAGAATTCCA
modifications: constant regions annealed to DNA blockers; guide miR-122 5' phosphate
B12: GCGTTTCA (ssRNA)
RNA 1: GAGUUCUACAGUCCGACGAUCCCAACGCGUUUCACACCUGGAAUUCUCGGGUGCCAA
RNA 2: UGGAGUGUGACAAUGGUGUUUG
DNA 1: GATCGTCGGACTGTAGAACTC
DNA 2: TTGGCACCCGAGAATTCCA
modifications: constant regions annealed to DNA blockers; guide miR-122 5' phosphate
B13: GTGCCTTA (ssRNA)
RNA 1: GAGUUCUACAGUCCGACGAUCCCAACGUGCCUUACACCUGGAAUUCUCGGGUGCCAA
RNA 2: UGGAGUGUGACAAUGGUGUUUG
DNA 1: GATCGTCGGACTGTAGAACTC
DNA 2: TTGGCACCCGAGAATTCCA
modifications: constant regions annealed to DNA blockers; guide miR-122 5' phosphate
B14: ACATTTTA (ssRNA)
RNA 1: GAGUUCUACAGUCCGACGAUCCCAACACAUUUUACACCUGGAAUUCUCGGGUGCCAA
RNA 2: UGGAGUGUGACAAUGGUGUUUG
DNA 1: GATCGTCGGACTGTAGAACTC
DNA 2: TTGGCACCCGAGAATTCCA
modifications: constant regions annealed to DNA blockers; guide miR-122 5' phosphate
B15: ATATTCCA (ssRNA)
RNA 1: GAGUUCUACAGUCCGACGAUCCCAACAUAUUCCACACCUGGAAUUCUCGGGUGCCAA
RNA 2: UGGAGUGUGACAAUGGUGUUUG
DNA 1: GATCGTCGGACTGTAGAACTC
DNA 2: TTGGCACCCGAGAATTCCA
modifications: constant regions annealed to DNA blockers; guide miR-122 5' phosphate
B16: GCACCTTA (ssRNA)
RNA 1: GAGUUCUACAGUCCGACGAUCCCAACGCACCUUACACCUGGAAUUCUCGGGUGCCAA
RNA 2: UGGAGUGUGACAAUGGUGUUUG
DNA 1: GATCGTCGGACTGTAGAACTC
DNA 2: TTGGCACCCGAGAATTCCA
modifications: constant regions annealed to DNA blockers; guide miR-122 5' phosphate
B17: ACACCTTA (ssRNA)
RNA 1: GAGUUCUACAGUCCGACGAUCCCAACACACCUUACACCUGGAAUUCUCGGGUGCCAA
RNA 2: UGGAGUGUGACAAUGGUGUUUG
DNA 1: GATCGTCGGACTGTAGAACTC
DNA 2: TTGGCACCCGAGAATTCCA
modifications: constant regions annealed to DNA blockers; guide miR-122 5' phosphate
B18: GCGTCCCA (ssRNA)
RNA 1: GAGUUCUACAGUCCGACGAUCCCAACGCGUCCCACACCUGGAAUUCUCGGGUGCCAA
RNA 2: UGGAGUGUGACAAUGGUGUUUG
DNA 1: GATCGTCGGACTGTAGAACTC
DNA 2: TTGGCACCCGAGAATTCCA
modifications: constant regions annealed to DNA blockers; guide miR-122 5' phosphate
B19: ACACCCCG (ssRNA)
RNA 1: GAGUUCUACAGUCCGACGAUCCCAACACACCCCGCACCUGGAAUUCUCGGGUGCCAA
RNA 2: UGGAGUGUGACAAUGGUGUUUG
DNA 1: GATCGTCGGACTGTAGAACTC
DNA 2: TTGGCACCCGAGAATTCCA
modifications: constant regions annealed to DNA blockers; guide miR-122 5' phosphate

Molecular target: AGO2 WT (phosphosite mutant background) (Homo sapiens, UniProt Q9UKV8 1-859, S387D;S824A;S828D;S831D;S834A)
Sequence (Q9UKV8 whole entry S387D/S824A/S828D/S831D/S834A): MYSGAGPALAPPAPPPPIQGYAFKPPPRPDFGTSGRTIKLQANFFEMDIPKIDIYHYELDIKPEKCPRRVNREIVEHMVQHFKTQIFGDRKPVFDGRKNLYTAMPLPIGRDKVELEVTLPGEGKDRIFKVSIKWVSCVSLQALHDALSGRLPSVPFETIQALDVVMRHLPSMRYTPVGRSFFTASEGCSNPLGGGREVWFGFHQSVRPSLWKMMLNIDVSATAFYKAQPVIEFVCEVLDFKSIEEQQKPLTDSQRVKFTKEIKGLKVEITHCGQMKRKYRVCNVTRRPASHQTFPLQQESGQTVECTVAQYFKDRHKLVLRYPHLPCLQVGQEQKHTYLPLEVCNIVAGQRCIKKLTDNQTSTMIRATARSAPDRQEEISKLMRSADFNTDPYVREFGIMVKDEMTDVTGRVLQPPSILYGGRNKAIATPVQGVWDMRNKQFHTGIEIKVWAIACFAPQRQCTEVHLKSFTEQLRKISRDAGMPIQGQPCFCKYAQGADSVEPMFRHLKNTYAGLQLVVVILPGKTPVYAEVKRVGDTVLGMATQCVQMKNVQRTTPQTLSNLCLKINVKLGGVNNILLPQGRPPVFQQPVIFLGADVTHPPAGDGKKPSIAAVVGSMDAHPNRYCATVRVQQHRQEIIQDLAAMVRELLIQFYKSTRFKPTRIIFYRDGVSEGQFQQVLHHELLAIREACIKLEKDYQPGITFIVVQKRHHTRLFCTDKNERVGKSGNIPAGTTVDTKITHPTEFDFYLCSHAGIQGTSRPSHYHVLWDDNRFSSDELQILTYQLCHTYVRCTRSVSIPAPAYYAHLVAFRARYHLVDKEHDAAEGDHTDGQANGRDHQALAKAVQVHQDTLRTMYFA
Assay: RNA Bind-n-Seq (nitrocellulose filter binding and sequencing); miR-122 guide loaded in AGO2; 60 min incubation; 30 mM Tris pH 8.0, 100 mM potassium acetate, 2 mM magnesium acetate, 0.5 mM TCEP, 0.005% NP-40, 0.01 mg/ml yeast tRNA; 3 nM AGO2-miR-122, 100 nM RNA library; 60; high values mean tight binding
Conditions: protein: recombinant; tags: His6 (N-terminal, pFastBac HTA)
Method in brief: (§1)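 Fold enrichment is each target's read fraction divided by its read fraction in the input library. Sf9 insect cells expressed His-tagged AGO2 from baculovirus; the protein was loaded with a synthetic guide RNA and purified by Ni-NTA and a biotinylated capture oligo. The bound RNA was extracted, reverse-transcribed, barcode-amplified and sequenced on Illumina.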

Binder	binding signal
B1	0.123 fold enrichment over input
B2	0.125 fold enrichment over input
B3	0.127 fold enrichment over input
B4	0.142 fold enrichment over input
B5	0.127 fold enrichment over input
B6	0.149 fold enrichment over input
B7	0.131 fold enrichment over input
B8	0.129 fold enrichment over input
B9	1.63 fold enrichment over input
B10	0.125 fold enrichment over input
B11	1.39 fold enrichment over input
B12	0.125 fold enrichment over input
B13	0.126 fold enrichment over input
B14	0.122 fold enrichment over input
B15	0.121 fold enrichment over input
B16	0.132 fold enrichment over input
B17	0.164 fold enrichment over input
B18	0.126 fold enrichment over input
B19	0.152 fold enrichment over input

Molecular target: AGO2 L192P (Homo sapiens, UniProt Q9UKV8 1-859, L192P;S387D;S824A;S828D;S831D;S834A)
Sequence (Q9UKV8 whole entry L192P/S387D/S824A/S828D/S831D/S834A): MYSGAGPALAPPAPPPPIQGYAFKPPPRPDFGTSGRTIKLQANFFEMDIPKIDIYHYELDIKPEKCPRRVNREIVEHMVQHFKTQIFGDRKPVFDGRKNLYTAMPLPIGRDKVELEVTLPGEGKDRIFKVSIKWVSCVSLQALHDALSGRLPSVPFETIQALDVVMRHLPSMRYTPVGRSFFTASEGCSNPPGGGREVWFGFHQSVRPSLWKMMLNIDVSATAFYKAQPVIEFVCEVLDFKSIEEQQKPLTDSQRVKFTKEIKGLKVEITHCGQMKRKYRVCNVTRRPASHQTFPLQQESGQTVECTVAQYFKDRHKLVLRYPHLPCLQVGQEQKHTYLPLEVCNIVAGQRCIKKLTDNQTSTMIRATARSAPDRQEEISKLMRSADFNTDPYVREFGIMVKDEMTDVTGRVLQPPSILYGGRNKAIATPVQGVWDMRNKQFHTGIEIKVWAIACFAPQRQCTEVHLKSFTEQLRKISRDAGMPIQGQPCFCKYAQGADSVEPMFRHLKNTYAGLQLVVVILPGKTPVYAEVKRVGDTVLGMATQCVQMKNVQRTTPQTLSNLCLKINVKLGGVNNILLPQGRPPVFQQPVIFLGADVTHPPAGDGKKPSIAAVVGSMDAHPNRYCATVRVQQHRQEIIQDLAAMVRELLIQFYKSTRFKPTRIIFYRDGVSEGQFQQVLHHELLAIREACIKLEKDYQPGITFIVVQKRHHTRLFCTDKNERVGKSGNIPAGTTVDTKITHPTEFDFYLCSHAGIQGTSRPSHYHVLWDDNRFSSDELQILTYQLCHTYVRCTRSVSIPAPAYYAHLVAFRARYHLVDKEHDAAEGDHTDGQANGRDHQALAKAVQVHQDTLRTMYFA
Assay: as above
Conditions: protein: recombinant; tags: His6 (N-terminal, pFastBac HTA)
Method in brief: as §1

Binder	binding signal
B1	0.538 fold enrichment over input
B2	0.479 fold enrichment over input
B3	0.569 fold enrichment over input
B4	0.569 fold enrichment over input
B5	0.455 fold enrichment over input
B6	0.573 fold enrichment over input
B7	0.523 fold enrichment over input
B8	0.455 fold enrichment over input
B9	3.25 fold enrichment over input
B10	0.5 fold enrichment over input
B11	3.09 fold enrichment over input
B12	0.513 fold enrichment over input
B13	0.555 fold enrichment over input
B14	0.534 fold enrichment over input
B15	0.564 fold enrichment over input
B16	0.59 fold enrichment over input
B17	0.755 fold enrichment over input
B18	0.51 fold enrichment over input
B19	0.517 fold enrichment over input

Molecular target: AGO2 A367P (Homo sapiens, UniProt Q9UKV8 1-859, A367P;S387D;S824A;S828D;S831D;S834A)
Sequence (Q9UKV8 whole entry A367P/S387D/S824A/S828D/S831D/S834A): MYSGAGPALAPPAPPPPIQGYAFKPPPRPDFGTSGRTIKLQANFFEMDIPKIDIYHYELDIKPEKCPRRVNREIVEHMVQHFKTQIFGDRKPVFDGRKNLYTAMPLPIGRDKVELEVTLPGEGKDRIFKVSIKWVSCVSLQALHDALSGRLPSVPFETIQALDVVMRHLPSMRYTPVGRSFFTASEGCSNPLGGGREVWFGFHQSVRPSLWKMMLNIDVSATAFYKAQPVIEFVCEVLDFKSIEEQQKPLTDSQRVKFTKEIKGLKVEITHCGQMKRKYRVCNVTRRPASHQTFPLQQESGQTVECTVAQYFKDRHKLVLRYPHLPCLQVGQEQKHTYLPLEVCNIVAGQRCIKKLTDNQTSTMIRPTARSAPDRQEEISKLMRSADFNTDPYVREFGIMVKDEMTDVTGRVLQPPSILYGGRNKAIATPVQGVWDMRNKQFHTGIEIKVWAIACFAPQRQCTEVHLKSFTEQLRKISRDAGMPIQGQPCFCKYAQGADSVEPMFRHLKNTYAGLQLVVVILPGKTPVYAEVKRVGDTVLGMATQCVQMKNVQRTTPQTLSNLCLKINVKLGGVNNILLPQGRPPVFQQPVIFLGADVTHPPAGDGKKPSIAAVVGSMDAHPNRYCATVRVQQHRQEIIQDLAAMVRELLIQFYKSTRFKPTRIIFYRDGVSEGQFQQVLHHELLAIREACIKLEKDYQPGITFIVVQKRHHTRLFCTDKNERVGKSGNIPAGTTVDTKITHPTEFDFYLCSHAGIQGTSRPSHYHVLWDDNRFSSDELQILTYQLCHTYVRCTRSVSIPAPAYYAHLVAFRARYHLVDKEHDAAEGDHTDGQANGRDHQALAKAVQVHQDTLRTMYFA
Assay: as above
Conditions: protein: recombinant; tags: His6 (N-terminal, pFastBac HTA)
Method in brief: as §1

Binder	binding signal
B1	0.215 fold enrichment over input
B2	0.249 fold enrichment over input
B3	0.255 fold enrichment over input
B4	0.399 fold enrichment over input
B5	0.192 fold enrichment over input
B6	0.44 fold enrichment over input
B7	0.233 fold enrichment over input
B8	0.21 fold enrichment over input
B9	2.69 fold enrichment over input
B10	0.194 fold enrichment over input
B11	4.35 fold enrichment over input
B12	0.227 fold enrichment over input
B13	0.217 fold enrichment over input
B14	0.209 fold enrichment over input
B15	0.22 fold enrichment over input
B16	0.307 fold enrichment over input
B17	0.475 fold enrichment over input
B18	0.215 fold enrichment over input
B19	0.259 fold enrichment over input

Molecular target: AGO2 T357M (Homo sapiens, UniProt Q9UKV8 1-859, T357M;S387D;S824A;S828D;S831D;S834A)
Sequence (Q9UKV8 whole entry T357M/S387D/S824A/S828D/S831D/S834A): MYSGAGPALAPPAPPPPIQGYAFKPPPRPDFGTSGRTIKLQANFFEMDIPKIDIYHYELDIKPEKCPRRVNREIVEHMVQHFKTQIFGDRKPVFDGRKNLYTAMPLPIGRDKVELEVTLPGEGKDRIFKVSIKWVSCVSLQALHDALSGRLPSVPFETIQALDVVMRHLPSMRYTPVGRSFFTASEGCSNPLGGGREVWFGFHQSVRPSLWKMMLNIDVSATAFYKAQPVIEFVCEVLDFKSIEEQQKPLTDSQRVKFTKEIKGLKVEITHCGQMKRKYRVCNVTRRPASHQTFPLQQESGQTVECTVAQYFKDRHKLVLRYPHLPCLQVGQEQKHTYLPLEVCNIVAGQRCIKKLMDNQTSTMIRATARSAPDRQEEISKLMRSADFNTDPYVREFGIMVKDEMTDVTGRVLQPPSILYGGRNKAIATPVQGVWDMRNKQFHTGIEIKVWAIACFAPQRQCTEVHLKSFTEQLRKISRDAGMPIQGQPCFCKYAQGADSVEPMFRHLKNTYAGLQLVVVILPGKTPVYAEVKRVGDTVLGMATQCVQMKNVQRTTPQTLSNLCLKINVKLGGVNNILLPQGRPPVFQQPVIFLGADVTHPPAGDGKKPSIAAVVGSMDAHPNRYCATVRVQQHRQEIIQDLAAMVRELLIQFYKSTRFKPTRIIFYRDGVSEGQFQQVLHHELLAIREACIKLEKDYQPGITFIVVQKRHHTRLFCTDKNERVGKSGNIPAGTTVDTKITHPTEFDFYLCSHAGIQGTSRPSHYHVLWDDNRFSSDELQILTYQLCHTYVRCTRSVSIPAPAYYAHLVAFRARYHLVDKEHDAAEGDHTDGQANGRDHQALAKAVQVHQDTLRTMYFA
Assay: as above
Conditions: protein: recombinant; tags: His6 (N-terminal, pFastBac HTA)
Method in brief: as §1

Binder	binding signal
B1	0.719 fold enrichment over input
B2	0.602 fold enrichment over input
B3	0.637 fold enrichment over input
B4	0.646 fold enrichment over input
B5	0.624 fold enrichment over input
B6	0.601 fold enrichment over input
B7	0.741 fold enrichment over input
B8	0.634 fold enrichment over input
B9	1.03 fold enrichment over input
B10	0.763 fold enrichment over input
B11	0.905 fold enrichment over input
B12	0.632 fold enrichment over input
B13	0.801 fold enrichment over input
B14	0.598 fold enrichment over input
B15	0.646 fold enrichment over input
B16	0.657 fold enrichment over input
B17	0.721 fold enrichment over input
B18	0.751 fold enrichment over input
B19	0.517 fold enrichment over input

Molecular target: AGO2 F182del (Homo sapiens, UniProt Q9UKV8 1-859, S387D;S824A;S828D;S831D;S834A;del182-182)
Sequence (Q9UKV8 other isoform, or with tags, fused parts or gaps S387D;S824A;S828D;S831D;S834A;del182-182): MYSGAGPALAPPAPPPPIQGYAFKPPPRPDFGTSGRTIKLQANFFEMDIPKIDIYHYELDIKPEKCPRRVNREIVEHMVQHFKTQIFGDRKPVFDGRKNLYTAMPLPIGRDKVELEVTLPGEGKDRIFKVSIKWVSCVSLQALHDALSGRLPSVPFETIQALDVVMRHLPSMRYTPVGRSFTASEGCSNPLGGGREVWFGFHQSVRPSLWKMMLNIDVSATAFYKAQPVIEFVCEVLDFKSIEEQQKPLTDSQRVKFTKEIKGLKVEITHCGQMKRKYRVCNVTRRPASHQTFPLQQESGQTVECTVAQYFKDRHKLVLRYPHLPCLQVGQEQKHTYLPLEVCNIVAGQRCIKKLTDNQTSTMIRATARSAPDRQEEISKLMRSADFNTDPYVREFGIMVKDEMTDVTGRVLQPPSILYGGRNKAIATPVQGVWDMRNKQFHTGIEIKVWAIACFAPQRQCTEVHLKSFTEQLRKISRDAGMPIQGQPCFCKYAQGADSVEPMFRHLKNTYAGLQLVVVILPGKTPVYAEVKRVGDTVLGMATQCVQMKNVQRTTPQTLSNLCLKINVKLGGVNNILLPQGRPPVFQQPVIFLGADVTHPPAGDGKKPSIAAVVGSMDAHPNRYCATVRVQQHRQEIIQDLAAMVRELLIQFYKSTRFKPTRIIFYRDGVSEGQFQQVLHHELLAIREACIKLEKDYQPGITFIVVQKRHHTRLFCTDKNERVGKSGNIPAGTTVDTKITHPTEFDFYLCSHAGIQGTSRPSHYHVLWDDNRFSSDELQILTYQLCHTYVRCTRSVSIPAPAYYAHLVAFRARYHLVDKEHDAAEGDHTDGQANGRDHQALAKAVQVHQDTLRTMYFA
Assay: as above
Conditions: protein: recombinant; tags: His6 (N-terminal, pFastBac HTA)
Method in brief: as §1

Binder	binding signal
B1	0.236 fold enrichment over input
B2	0.268 fold enrichment over input
B3	0.446 fold enrichment over input
B4	0.57 fold enrichment over input
B6	1.57 fold enrichment over input
B7	0.304 fold enrichment over input
B8	0.203 fold enrichment over input
B9	6.7 fold enrichment over input
B11	7.66 fold enrichment over input
B12	0.326 fold enrichment over input
B14	0.359 fold enrichment over input
B15	0.372 fold enrichment over input
B16	0.717 fold enrichment over input
B17	1.89 fold enrichment over input
B18	0.169 fold enrichment over input
B19	0.82 fold enrichment over input
